# In paper PMC7862700, “An all-to-all approach to the identification of sequence-specific readers for epigenetic DNA modifications on cytosine”:
# Tests used:
# Test in all cases: DAPPL (digital affinity profiling via proximity ligation, sequencing); 10 mM Tris-HCl pH 7.5, 50 mM NaCl, 1 mM DTT, 4% glycerol, room temperature, 30 min; GST-TFs on glutathione beads, 16-mer random dsDNA library, 0.1% formaldehyde crosslink after washing; high values mean tight binding
# FEV = molecular target: T1, FEV (Homo sapiens, UniProt Q99581 1-238); details: protein: recombinant; tags: N-terminal GST; dsDNA, one strand shown
# T1 sequence: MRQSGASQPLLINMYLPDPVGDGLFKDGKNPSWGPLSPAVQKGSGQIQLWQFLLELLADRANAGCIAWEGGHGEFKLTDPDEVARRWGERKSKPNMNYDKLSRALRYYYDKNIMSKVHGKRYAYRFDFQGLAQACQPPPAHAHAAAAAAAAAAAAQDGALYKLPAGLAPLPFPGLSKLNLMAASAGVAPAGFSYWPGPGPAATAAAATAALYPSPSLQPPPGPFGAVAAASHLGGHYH
# Summary of the method: (§1)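 After expression in yeast as GST fusions, human transcription factors were bound to glutathione beads, DNA-barcoded and mixed with a tag-only sample. The pools were incubated with 200 nmole of a 16-mer random double-stranded DNA library in Tris/NaCl/DTT/glycerol buffer (30 min, room temperature), washed and crosslinked with 0.1% formaldehyde. Proximity ligation with BsaI/T4 ligase ran for 1 h at 37 °C, before PCR amplification and sequencing on an Illumina NextSeq500. Binding signal is a hexamer's read frequency for a factor divided by its frequency for the tag-only sample.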
# ETV5 = ETV5 (Homo sapiens, UniProt P41161 1-510); details: protein: recombinant; tags: N-terminal GST; dsDNA, one strand shown
# Summary of the method: as §1
# HSF1 = HSF1 (Homo sapiens, UniProt Q00613 1-529); details: protein: recombinant; tags: N-terminal GST; chain copies: 3; dsDNA, one strand shown
# Summary of the method: as §1
# SPIC = molecular target: T2, SPIC (Homo sapiens, UniProt Q8N5J4 1-248); details: protein: recombinant; tags: N-terminal GST; dsDNA, one strand shown
# T2 sequence: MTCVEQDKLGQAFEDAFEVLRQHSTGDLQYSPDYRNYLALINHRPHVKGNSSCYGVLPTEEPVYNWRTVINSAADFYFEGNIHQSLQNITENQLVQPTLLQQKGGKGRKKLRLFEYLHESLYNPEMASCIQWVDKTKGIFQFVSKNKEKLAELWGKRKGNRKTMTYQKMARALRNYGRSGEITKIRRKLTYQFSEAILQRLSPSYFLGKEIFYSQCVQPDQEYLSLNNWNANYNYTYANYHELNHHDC
# Summary of the method: as §1
# ELF4 = ELF4 (Homo sapiens, UniProt Q99607 1-663); details: protein: recombinant; tags: N-terminal GST; dsDNA, one strand shown
# Summary of the method: as §1
# ELK4 = molecular target: T3, ELK4 (Homo sapiens, UniProt P28324-2 1-405); details: protein: recombinant; tags: N-terminal GST; dsDNA, one strand shown
# T3 sequence: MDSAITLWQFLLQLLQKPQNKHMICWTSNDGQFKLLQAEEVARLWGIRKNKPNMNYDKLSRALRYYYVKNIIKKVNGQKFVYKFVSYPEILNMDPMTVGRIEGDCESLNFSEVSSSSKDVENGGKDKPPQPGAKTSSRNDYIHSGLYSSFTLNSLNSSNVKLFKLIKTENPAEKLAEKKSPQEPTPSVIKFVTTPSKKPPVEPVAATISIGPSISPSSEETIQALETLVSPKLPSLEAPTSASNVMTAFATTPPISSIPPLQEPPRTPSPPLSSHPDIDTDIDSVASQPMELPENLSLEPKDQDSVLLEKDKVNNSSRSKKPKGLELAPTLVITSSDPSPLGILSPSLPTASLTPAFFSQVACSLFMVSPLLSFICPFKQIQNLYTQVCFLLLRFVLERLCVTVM
# Summary of the method: as §1
# ETV2 = molecular target: T4, ETV2 (Homo sapiens, UniProt O00321 1-342); details: protein: recombinant; tags: N-terminal GST; dsDNA, one strand shown
# T4 sequence: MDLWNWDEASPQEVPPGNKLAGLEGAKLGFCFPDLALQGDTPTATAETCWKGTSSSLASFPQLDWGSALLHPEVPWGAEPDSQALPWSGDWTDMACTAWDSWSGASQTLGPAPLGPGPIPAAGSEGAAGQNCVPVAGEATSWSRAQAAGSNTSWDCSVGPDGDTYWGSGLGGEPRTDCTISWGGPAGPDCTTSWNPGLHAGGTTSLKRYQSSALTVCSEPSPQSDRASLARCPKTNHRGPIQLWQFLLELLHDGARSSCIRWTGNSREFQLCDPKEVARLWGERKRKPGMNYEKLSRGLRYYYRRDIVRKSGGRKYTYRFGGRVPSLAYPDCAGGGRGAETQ
# Summary of the method: as §1
# ELF3 = molecular target: T5, ELF3 (Homo sapiens, UniProt P78545 1-371); details: protein: recombinant; tags: N-terminal GST; dsDNA, one strand shown
# T5 sequence: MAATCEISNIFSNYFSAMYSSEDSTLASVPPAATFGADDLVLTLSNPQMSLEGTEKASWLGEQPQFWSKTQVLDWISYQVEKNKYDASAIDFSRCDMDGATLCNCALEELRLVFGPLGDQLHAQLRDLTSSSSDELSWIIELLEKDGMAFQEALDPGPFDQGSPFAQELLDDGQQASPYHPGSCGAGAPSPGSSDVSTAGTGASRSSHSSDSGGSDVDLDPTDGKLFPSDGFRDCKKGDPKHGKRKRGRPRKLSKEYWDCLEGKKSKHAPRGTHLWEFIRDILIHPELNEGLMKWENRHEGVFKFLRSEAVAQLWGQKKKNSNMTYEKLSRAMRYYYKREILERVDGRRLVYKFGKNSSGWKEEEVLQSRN
# Summary of the method: as §1
# CRX = CRX (Homo sapiens, UniProt O43186 1-299); details: protein: recombinant; tags: N-terminal GST; dsDNA, one strand shown
# Summary of the method: as §1
# ETV1 = ETV1 (Homo sapiens, UniProt P50549 1-477); details: protein: recombinant; tags: N-terminal GST; dsDNA, one strand shown
# Summary of the method: as §1
# ERF = molecular target: T6, ERF (Homo sapiens, UniProt P50548 1-548); details: protein: recombinant; tags: N-terminal GST; dsDNA, one strand shown
# T6 sequence: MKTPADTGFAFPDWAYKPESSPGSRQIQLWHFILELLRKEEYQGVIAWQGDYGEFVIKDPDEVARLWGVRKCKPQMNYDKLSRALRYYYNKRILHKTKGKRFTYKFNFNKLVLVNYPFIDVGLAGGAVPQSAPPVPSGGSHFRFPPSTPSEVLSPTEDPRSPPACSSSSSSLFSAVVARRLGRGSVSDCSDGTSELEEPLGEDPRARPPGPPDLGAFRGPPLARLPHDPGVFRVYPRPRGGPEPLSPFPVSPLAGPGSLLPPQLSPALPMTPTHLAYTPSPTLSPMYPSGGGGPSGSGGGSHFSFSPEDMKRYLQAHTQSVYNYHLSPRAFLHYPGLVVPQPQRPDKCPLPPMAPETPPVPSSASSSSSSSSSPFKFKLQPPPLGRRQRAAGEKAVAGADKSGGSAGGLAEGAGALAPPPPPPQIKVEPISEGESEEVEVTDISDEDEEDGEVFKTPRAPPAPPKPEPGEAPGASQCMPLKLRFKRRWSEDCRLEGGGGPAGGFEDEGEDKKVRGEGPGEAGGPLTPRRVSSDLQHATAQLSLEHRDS
# Summary of the method: as §1
# ETV3L = molecular target: T7, ETV3L (Homo sapiens, UniProt Q6ZN32 1-361); details: protein: recombinant; tags: N-terminal GST; dsDNA, one strand shown
# T7 sequence: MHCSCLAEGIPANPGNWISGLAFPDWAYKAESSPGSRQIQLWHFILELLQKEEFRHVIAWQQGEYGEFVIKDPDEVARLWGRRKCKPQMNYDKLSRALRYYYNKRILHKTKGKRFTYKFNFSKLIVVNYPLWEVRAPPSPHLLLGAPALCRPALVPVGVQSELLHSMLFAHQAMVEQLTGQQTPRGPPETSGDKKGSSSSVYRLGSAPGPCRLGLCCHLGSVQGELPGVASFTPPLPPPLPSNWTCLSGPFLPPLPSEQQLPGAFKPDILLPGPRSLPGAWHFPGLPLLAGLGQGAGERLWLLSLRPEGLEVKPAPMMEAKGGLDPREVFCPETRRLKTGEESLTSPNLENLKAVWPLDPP
# Summary of the method: as §1
# ETS2 = molecular target: T8, ETS2 (Homo sapiens, UniProt P15036 1-469); details: protein: recombinant; tags: N-terminal GST; dsDNA, one strand shown
# T8 sequence: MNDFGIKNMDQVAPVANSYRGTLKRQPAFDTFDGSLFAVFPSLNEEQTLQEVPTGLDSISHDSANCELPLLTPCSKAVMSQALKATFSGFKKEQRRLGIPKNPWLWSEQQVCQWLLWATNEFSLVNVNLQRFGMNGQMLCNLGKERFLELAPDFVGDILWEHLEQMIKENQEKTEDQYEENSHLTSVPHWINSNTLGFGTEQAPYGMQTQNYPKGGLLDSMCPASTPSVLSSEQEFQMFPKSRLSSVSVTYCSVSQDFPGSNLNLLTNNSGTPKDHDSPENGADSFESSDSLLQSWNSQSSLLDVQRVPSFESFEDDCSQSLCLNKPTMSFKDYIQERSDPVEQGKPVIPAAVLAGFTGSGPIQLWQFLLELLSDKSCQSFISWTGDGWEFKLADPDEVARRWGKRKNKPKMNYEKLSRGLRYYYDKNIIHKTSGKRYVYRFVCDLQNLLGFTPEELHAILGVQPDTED
# Summary of the method: as §1
# SPDEF = molecular target: T9, SPDEF (Homo sapiens, UniProt O95238 1-335); details: protein: recombinant; tags: N-terminal GST; dsDNA, one strand shown
# T9 sequence: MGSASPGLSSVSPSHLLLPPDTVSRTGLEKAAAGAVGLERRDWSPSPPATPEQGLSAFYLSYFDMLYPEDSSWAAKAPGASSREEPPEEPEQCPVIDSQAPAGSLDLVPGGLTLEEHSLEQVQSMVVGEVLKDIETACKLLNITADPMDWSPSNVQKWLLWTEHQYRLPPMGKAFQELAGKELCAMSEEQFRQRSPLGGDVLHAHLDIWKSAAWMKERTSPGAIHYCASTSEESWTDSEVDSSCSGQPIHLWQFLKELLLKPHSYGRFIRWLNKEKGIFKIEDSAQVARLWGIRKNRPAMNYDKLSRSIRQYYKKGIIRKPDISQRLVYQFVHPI
# Summary of the method: as §1
# ETV7 = molecular target: T10, ETV7 (Homo sapiens, UniProt Q9Y603 1-341); details: protein: recombinant; tags: N-terminal GST; dsDNA, one strand shown
# T10 sequence: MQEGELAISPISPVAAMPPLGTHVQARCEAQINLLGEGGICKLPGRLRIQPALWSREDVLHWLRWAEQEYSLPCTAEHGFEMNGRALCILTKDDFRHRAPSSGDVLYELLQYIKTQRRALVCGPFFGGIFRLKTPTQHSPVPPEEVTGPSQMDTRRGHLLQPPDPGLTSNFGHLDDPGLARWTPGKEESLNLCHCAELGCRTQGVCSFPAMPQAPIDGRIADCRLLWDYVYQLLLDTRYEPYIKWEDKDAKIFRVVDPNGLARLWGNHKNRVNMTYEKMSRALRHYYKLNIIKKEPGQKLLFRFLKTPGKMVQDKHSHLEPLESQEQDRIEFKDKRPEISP
# Summary of the method: as §1
# ELF5 = molecular target: T11, ELF5 (Homo sapiens, UniProt Q9UKW6-2 1-255); details: protein: recombinant; tags: N-terminal GST; dsDNA, one strand shown
# T11 sequence: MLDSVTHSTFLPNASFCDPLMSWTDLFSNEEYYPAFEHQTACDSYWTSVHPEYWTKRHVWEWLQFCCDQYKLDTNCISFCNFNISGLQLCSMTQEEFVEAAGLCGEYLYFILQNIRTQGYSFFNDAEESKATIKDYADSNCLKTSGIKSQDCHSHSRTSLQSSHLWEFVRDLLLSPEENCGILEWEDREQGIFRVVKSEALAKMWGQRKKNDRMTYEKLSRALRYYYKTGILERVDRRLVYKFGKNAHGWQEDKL
# Summary of the method: as §1
# ETV3 = molecular target: T12, ETV3 (Homo sapiens, UniProt P41162-2 1-143); details: protein: recombinant; tags: N-terminal GST; dsDNA, one strand shown
# T12 sequence: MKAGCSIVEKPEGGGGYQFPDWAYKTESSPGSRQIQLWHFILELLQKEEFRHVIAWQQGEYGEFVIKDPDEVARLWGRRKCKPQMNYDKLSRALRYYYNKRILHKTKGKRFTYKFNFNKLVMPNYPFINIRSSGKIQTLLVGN
# Summary of the method: as §1
# ETV6 = ETV6 (Homo sapiens, UniProt P41212 1-452); details: protein: recombinant; tags: N-terminal GST; dsDNA, one strand shown
# Summary of the method: as §1
# Sequence of ETV6 (P41212 whole entry): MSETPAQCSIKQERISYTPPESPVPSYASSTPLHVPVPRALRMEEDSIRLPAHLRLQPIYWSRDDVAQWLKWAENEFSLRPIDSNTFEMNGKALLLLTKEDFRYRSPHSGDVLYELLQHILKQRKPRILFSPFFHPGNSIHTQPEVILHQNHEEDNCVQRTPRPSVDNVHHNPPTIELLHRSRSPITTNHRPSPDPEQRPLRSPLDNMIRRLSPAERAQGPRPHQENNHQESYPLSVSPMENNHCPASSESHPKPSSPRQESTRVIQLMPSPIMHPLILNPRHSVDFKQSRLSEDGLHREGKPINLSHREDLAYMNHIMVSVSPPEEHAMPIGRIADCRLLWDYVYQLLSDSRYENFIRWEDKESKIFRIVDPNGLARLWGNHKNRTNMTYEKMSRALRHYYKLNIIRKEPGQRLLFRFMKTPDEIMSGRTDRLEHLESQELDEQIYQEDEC
# Sequence of HSF1 (Q00613 whole entry): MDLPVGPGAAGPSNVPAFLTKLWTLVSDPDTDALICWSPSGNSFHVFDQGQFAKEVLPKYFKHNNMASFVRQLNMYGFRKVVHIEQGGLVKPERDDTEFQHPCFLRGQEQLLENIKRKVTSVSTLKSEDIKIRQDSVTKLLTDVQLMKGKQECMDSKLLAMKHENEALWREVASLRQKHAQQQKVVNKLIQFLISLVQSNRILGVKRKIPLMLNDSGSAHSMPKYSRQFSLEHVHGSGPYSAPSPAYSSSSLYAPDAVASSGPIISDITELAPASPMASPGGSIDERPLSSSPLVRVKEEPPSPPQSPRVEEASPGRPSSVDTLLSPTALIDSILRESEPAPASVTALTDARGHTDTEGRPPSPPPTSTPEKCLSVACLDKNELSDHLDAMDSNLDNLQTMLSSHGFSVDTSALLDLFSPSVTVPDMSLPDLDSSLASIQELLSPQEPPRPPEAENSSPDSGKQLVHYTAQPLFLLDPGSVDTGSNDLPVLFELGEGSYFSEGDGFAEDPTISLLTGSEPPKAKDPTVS
# Sequence of CRX (O43186 whole entry): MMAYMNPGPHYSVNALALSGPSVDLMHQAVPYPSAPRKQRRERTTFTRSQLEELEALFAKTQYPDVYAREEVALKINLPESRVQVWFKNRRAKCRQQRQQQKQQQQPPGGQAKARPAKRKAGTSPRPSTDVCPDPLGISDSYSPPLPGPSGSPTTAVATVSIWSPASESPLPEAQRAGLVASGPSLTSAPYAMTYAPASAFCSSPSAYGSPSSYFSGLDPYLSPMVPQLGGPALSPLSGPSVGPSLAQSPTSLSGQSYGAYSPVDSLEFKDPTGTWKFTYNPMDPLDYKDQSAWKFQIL
# Sequence of ELF4 (Q99607 whole entry): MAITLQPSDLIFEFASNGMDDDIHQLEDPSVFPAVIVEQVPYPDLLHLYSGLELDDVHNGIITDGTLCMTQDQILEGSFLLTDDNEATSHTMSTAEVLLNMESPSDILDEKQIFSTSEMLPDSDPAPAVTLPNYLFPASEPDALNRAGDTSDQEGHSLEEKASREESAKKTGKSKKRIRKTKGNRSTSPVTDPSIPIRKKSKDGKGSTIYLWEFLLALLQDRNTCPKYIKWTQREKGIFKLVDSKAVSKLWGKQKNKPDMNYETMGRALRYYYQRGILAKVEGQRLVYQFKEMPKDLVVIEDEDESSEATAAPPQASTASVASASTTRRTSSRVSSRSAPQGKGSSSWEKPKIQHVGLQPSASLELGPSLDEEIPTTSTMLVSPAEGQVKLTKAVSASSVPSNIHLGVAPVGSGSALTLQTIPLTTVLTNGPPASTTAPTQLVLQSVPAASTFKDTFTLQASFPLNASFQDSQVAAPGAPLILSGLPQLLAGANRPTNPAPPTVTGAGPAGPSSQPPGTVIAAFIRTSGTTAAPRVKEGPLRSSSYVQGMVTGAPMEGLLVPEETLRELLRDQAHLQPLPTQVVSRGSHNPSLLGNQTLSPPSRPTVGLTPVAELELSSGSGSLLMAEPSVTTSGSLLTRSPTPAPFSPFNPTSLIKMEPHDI
# Sequence of ETV1 (P50549 whole entry): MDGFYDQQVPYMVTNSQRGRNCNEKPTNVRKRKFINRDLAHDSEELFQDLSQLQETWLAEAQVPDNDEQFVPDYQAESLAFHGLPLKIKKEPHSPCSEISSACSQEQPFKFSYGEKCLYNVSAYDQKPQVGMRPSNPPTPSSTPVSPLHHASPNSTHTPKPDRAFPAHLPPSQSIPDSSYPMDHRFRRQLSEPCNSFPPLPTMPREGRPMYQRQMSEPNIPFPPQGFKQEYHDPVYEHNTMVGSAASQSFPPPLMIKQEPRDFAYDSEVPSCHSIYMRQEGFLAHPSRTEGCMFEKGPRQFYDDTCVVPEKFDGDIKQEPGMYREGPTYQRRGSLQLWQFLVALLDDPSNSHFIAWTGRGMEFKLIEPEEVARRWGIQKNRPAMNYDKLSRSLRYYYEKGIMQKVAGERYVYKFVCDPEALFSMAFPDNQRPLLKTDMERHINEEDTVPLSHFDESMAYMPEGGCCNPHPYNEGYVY
# Sequence of ETV5 (P41161 whole entry): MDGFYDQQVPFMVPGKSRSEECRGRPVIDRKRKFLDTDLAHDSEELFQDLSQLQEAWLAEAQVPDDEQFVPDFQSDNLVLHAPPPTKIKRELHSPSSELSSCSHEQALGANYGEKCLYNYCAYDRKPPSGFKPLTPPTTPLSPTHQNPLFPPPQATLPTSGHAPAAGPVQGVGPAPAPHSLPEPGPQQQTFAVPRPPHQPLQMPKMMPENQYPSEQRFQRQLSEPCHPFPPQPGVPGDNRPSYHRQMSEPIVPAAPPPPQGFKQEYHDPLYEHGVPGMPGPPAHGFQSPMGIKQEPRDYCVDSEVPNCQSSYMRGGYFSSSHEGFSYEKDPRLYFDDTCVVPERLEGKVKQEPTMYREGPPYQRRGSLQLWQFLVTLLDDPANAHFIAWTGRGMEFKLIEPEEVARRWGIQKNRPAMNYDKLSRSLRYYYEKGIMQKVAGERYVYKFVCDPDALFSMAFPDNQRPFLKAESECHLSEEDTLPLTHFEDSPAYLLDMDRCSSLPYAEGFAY
sequence,measurement,setting,value
TTAAAA,binding signal,FEV,"1.16 fold enrichment (6-mer frequency, TF over GST control)"
same,binding signal,ETV5,"1.14 fold enrichment (6-mer frequency, TF over GST control)"
same,binding signal,HSF1,"1.87 fold enrichment (6-mer frequency, TF over GST control)"
same,binding signal,SPIC,"1.28 fold enrichment (6-mer frequency, TF over GST control)"
same,binding signal,ELF4,"1.19 fold enrichment (6-mer frequency, TF over GST control)"
same,binding signal,ELK4,"1.27 fold enrichment (6-mer frequency, TF over GST control)"
same,binding signal,ETV2,"1.25 fold enrichment (6-mer frequency, TF over GST control)"
same,binding signal,ELF3,"1.24 fold enrichment (6-mer frequency, TF over GST control)"
same,binding signal,CRX,"2.69 fold enrichment (6-mer frequency, TF over GST control)"
same,binding signal,ETV1,"1.22 fold enrichment (6-mer frequency, TF over GST control)"
same,binding signal,ERF,"1.3 fold enrichment (6-mer frequency, TF over GST control)"
same,binding signal,ETV3L,"1.27 fold enrichment (6-mer frequency, TF over GST control)"
same,binding signal,ETS2,"1.17 fold enrichment (6-mer frequency, TF over GST control)"
same,binding signal,SPDEF,"1.15 fold enrichment (6-mer frequency, TF over GST control)"
same,binding signal,ETV7,"1.26 fold enrichment (6-mer frequency, TF over GST control)"
same,binding signal,ELF5,"1.11 fold enrichment (6-mer frequency, TF over GST control)"
same,binding signal,ETV3,"1.17 fold enrichment (6-mer frequency, TF over GST control)"
same,binding signal,ETV6,"1.19 fold enrichment (6-mer frequency, TF over GST control)"
